Compound activity (PubChem)
LmPK inhibitor – qHTS Assay for Inhibitors of Leishmania Mexicana Pyruvate Kinase (LmPK); purified LmPK, Kinase-Glo ATP luminescence, 1 h; Potency, µM (titrated, usually from 57.5 µM), usual class: inhibitors; 290,000 tested, 0.37% active; AID 1721, 2009
Target sequence (Q27686 whole entry, looked up): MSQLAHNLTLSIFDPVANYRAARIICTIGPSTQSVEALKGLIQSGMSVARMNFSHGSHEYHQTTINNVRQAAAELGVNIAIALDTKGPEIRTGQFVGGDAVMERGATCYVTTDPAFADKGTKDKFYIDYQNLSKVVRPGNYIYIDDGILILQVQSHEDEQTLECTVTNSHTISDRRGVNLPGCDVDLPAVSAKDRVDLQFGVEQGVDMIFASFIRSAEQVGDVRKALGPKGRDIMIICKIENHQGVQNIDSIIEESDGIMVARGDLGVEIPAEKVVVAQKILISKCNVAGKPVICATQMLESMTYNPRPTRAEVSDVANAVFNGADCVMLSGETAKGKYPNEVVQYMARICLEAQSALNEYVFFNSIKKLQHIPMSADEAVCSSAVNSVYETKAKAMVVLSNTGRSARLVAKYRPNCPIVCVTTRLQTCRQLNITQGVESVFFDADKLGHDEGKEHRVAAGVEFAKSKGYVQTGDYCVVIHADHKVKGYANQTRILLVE
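Kinase-Glo luminescence read after 1 h RT reaction of 0.1 nM LmPK with 0.5 mM PEP and 0.1 mM ADP. Activity scaled between uninhibited and enzyme-free controls.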
AMA1-RON2 inh – qHTS for Inhibitors of AMA1-RON; Towards Development of Antimalarial Drug Lead: Primary Screen; Plasmodium falciparum AMA1 (3D7) - RON2 peptide interaction; AlphaScreen AMA1-biotinylated RON2 peptide binding; Potency, µM (titrated, usually from 58.2 µM), hits mostly inhibitors; 360,000 tested, 0.2% active; also: nearly all actives have a fitted effect of over 45% in size
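AMA1 (3D7) with his tag at 25 nM final met compounds first, then biotinylated RON2 peptide at 25 nM; detection used donor plus acceptor beads, 10 µg/mL apiece, read by AlphaScreen after 30 min at room temperature.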
Sm TGR block – qHTS Assay for the Inhibitors of Schistosoma Mansoni Peroxiredoxins. Potency, µM (titrated, usually from 114 µM), hits mostly inhibitors. 360,000 tested, 3% active. Schistosoma mansoni thioredoxin glutathione reductase (TGR), Q962Y6. purified TGR, DTNB reduction, TNB absorbance 405 nm; also: nearly all actives have a fitted effect of over 60% in size
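TGR 20 nM + NADPH 100 uM (dispensed conc.), cpd preinc 15 min RT; start with NADPH (500 uM addition) then DTNB (15 mM addition). Kinetic TNB absorbance, 405 nm filter. Four-parameter Hill fit across titration.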
Tb PYK inh – qHTS of Trypanosoma Brucei Inhibitors. pyruvate kinase (Trypanosoma brucei), Q57TT1. TbPYK enzyme, Kinase-Glo Plus ATP luminescence, 45 min. Potency, µM (titrated, usually from 76.8 µM), usual class: inhibitors. 410,000 tested, 0.12% active. AID 624173, 2012; also: nearly all actives have a fitted effect of over 50% in size
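Assay buffer: 50 mM TEA pH 7.2, 100 mM KCl, 10 mM MgCl2, 0.05% BSA, 0.01% Tween-20. Pyruvate kinase from T. brucei plus substrate met compound, then ADP (130 uM final). Luminescence was read post 45 min RT.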
RE007 growth inh – qHTS Assay for Inhibitors of the HIV-1 protein Vpr; AID 651644, 2012; Potency, µM (highest dose often 92.2 µM), actives largely listed as inhibitors; S. pombe RE007 Vpr strain, BacTiter-Glo ATP luminescence, 24 h; 360,000 tested, 0.21% active; active = well fitted falling curve with a large enough effect; inconclusive = small, poorly fitted or top-dose-only effect; inactive = no such curve, though single readings can be large or run the other way; also: nearly all actives have a fitted effect of over 50% in size
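Fission yeast RE007 carrying one integrated HIV-1 vpr copy, seeded at OD 0.01 in PMG+AL medium with 23 nL pinned compound. Grown 24 h at 30 degrees; viability read by BacTiter-Glo luminescence after 5 min.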
Each line names hits and unclear results; the compound was inactive in the other large screens. An excerpt weighted towards active compounds, which were near 3.2% of everything screened. Unless noted, calls follow the shape of the dose curve; as a rule, active = well fitted curve in the direction sought with a large enough effect; inconclusive = small, poorly fitted or top-dose-only effect, or another doubt; inactive = no such curve, though single readings can be large; an effect the other way counts as inactive or inconclusive.

COc1ccc(Cn2c(O)c(/C=N/NC(=O)c3ccccc3O)c(=O)[nH]c2=O)cc1	Sm TGR block inconclusive
Cc1ccc(-n2ncc(C(=O)N3CCCCC3)c2C2CCN(C(=O)OC(C)(C)C)CC2)c(C)c1	none (no result: LmPK inhibitor, AMA1-RON2 inh, RE007 growth inh)
CCOc1ccc(-n2c(Cc3ccccc3)nnc2SCc2nc(-c3cccs3)no2)cc1	none (no result: LmPK inhibitor, AMA1-RON2 inh, RE007 growth inh)
COc1ccc(S(=O)(=O)N2CCCN(C)CC2)cc1	Sm TGR block 40µM
N/C(=N/OC(=O)c1ccccc1F)c1nonc1N	LmPK inhibitor 14µM, Tb PYK inh inconclusive (no result: Sm TGR block)
CCOc1ccc2nc(SC3CC(=O)N(c4ccc(OC)cc4)C3=O)sc2c1 (stereo not drawn)	none
COc1cccc(C2CC(=O)N3CN(c4ccccc4F)CSC3=C2C#N)c1 (stereo not drawn)	Sm TGR block 35µM, Tb PYK inh 3.5µM
CN1CCN(C(c2ccc(Cl)cc2)c2cc(Cl)c3cccnc3c2O)CC1 (stereo not drawn)	Sm TGR block 0.35µM
Cc1ccc(NC(=O)Cn2ncc(Cl)c(Cl)c2=O)cc1S(=O)(=O)N1CCCCC1	Sm TGR block 8.9µM (no result: LmPK inhibitor)
CCOC(=O)c1[nH]c(=O)[nH]c1CSCCO	none
CO/N=C(/C(=O)N[C@@H]1C(=O)N2C(C(=O)O)=C(CSC(=O)c3ccco3)CSC12)c1csc(N)n1 (stereo partly drawn)	none (no result: LmPK inhibitor, AMA1-RON2 inh, Sm TGR block, RE007 growth inh)
Cc1ccc(-c2nc(CS(=O)(=O)CC(=O)Nc3ccc(Br)cc3F)c(C)o2)cc1	none (no result: LmPK inhibitor, AMA1-RON2 inh, RE007 growth inh)
COc1ccc(-c2nn(CCC#N)cc2C(=O)NCc2ccccc2)cc1	none
CC(C)c1ccc(S(=O)(=O)N2CCN(CC(=O)c3ccc(O)c(O)c3)CC2)cc1	Sm TGR block 25µM (no result: AMA1-RON2 inh, Tb PYK inh, RE007 growth inh)
O=C(N/N=C/c1c(O)n(Cc2ccccc2)c(=O)[nH]c1=O)c1ccccc1O	Sm TGR block 25.1µM
CCOC(=O)c1cc(S(=O)(=O)Nc2c(C)cc(C)cc2C)[nH]n1	none (no result: LmPK inhibitor, AMA1-RON2 inh, RE007 growth inh)
